Source: PubChem BioAssay (NCI)
This is part of a sample that, as a whole, favours compounds with a hit. Of some 83,000 tested, about 20% had one in any assay.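 Treatment: one concentration, 48 hours, 96-well format. Scoring: percent growth, with anything below 10 considered active.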 Activity calls are given as the source filed them.

Legend:
Assay in all cases: NCI-60 one-dose screen, 48 h (100 = growth as untreated, 0 = no growth, -100 = all killed)
Details in all cases: 10 µM unless noted
NCI-H23 lung = system: NCI-H23 lung
NCI-H226 lung = system: NCI-H226 lung
NCI-H322M lung = system: NCI-H322M lung
HOP-62 NSCLC = system: HOP-62 NSCLC
NCI-H460 lung = system: NCI-H460 lung
HOP-92 NSCLC = system: HOP-92 NSCLC
A549/ATCC NSCLC = system: A549/ATCC NSCLC
786-0 renal = system: 786-0 renal
COLO 205 colon = system: COLO 205 colon
DU-145 prostate = system: DU-145 prostate
K-562 leukemia = system: K-562 leukemia
MALME-3M melanoma = system: MALME-3M melanoma
MDA-MB-231 breast = system: MDA-MB-231 breast
RXF 393 renal = system: RXF 393 renal
SF-268 CNS = system: SF-268 CNS
SF-295 CNS = system: SF-295 CNS
SF-539 CNS = system: SF-539 CNS
UACC-257 melanoma = system: UACC-257 melanoma
M14 melanoma = system: M14 melanoma
NCI-H522 lung = system: NCI-H522 lung

Measured: growth

CC(C)(C)C(=O)c1c2c(c3ccc4c5ccccc5ccc4n13)C(=O)c1ccccc1C2=O
inactive: NCI-H23 lung 73.5% | NCI-H226 lung 73.1% | NCI-H322M lung 97.5% | HOP-62 NSCLC 84.6% | NCI-H460 lung 55.9% | HOP-92 NSCLC 104% | A549/ATCC NSCLC 84.9% | 786-0 renal 109% | COLO 205 colon 102% | DU-145 prostate 95.6% | K-562 leukemia 103% | MDA-MB-231 breast 85.7% | RXF 393 renal 105% | SF-268 CNS 101% | SF-295 CNS 99.6% | SF-539 CNS 87.2% | UACC-257 melanoma 105% | M14 melanoma 71.3%
active: MALME-3M melanoma 9.73%

CCOc1ccccc1[C@H]1C(C(=O)c2ccc(Cl)cc2)C2(N[C@@H]1c1ccccc1)C(=O)Nc1ccc(Br)cc12 (some centres not stated)
inactive: NCI-H322M lung 15.8% | A549/ATCC NSCLC 41% | DU-145 prostate 23% | SF-268 CNS 14.2% | UACC-257 melanoma 44%
active: NCI-H23 lung -39.1% | NCI-H226 lung -68.4% | HOP-62 NSCLC 7.94% | NCI-H460 lung 2.95% | HOP-92 NSCLC -46.9% | 786-0 renal -76.5% | COLO 205 colon -82.3% | K-562 leukemia -13% | MALME-3M melanoma -15% | MDA-MB-231 breast -68.7% | RXF 393 renal -88.4% | SF-295 CNS -42.6% | SF-539 CNS -70.2% | M14 melanoma -38%

N#Cc1c(NC(=O)N2CCOCC2)n(-c2ccc(OC(F)(F)F)cc2)c2cc(F)ccc12
active: K-562 leukemia 8.91%
inactive: NCI-H23 lung 90.7% | NCI-H226 lung 87.3% | NCI-H322M lung 108% | HOP-62 NSCLC 106% | NCI-H460 lung 94.5% | HOP-92 NSCLC 102% | A549/ATCC NSCLC 86.3% | 786-0 renal 112% | COLO 205 colon 108% | DU-145 prostate 100% | MALME-3M melanoma 94.5% | MDA-MB-231 breast 73.7% | RXF 393 renal 95.2% | SF-268 CNS 114% | SF-295 CNS 87.7% | SF-539 CNS 87.7% | UACC-257 melanoma 102% | M14 melanoma 96.7%

COc1ccc2oc(=O)c(-c3csc(N/N=C(\C)c4cc(OC)c(OC)c(OC)c4)n3)cc2c1
inactive: NCI-H23 lung 84% | NCI-H226 lung 89.7% | NCI-H322M lung 96.8% | HOP-62 NSCLC 109% | NCI-H460 lung 79.1% | HOP-92 NSCLC 96.8% | A549/ATCC NSCLC 101% | 786-0 renal 90.5% | COLO 205 colon 99.8% | DU-145 prostate 101% | K-562 leukemia 92.3% | MALME-3M melanoma 85% | MDA-MB-231 breast 86.8% | RXF 393 renal 85.7% | SF-268 CNS 99.3% | SF-295 CNS 92% | SF-539 CNS 103% | UACC-257 melanoma 106% | M14 melanoma 91.9%

CC1=C(C(=O)Nc2ccccc2)C(c2ccc3ccccc3c2)n2c(nc3ccccc32)N1 (configuration not stated)
active: NCI-H460 lung -45.5% | A549/ATCC NSCLC 8.83% | MDA-MB-231 breast 5.61%
inactive: NCI-H23 lung 73.3% | NCI-H226 lung 84% | NCI-H322M lung 66.3% | HOP-62 NSCLC 113% | HOP-92 NSCLC 64.2% | 786-0 renal 10.6% | COLO 205 colon 112% | DU-145 prostate 46.2% | K-562 leukemia 43.8% | MALME-3M melanoma 72.5% | RXF 393 renal 53.3% | SF-268 CNS 72.5% | SF-295 CNS 37% | SF-539 CNS 81.8% | UACC-257 melanoma 81.1%

C/C(=N\Nc1ccc(S(N)(=O)=O)cc1)c1cnn(-c2cc(=O)[nH]c3ccc(Br)cc23)c1C
active: HOP-92 NSCLC -2.47%
inactive: NCI-H23 lung 69.9% | NCI-H226 lung 62.3% | NCI-H322M lung 77.7% | HOP-62 NSCLC 63.4% | NCI-H460 lung 77.9% | 786-0 renal 85.9% | COLO 205 colon 85.5% | DU-145 prostate 77.9% | K-562 leukemia 35% | MALME-3M melanoma 21.7% | MDA-MB-231 breast 31.4% | RXF 393 renal 68.6% | SF-268 CNS 57.3% | SF-295 CNS 91.9% | SF-539 CNS 41.6% | UACC-257 melanoma 66.3% | M14 melanoma 73%

NC(=Nc1ccc(OCCCCCCCCn2cnnn2)cc1)c1ccccc1
inactive: NCI-H23 lung 10.8% | NCI-H226 lung 21.3% | NCI-H322M lung 57% | HOP-62 NSCLC 18.6% | HOP-92 NSCLC 82.5% | A549/ATCC NSCLC 23.7% | 786-0 renal 34.5% | K-562 leukemia 15.4% | MALME-3M melanoma 46.3% | MDA-MB-231 breast 11.8% | SF-268 CNS 38.8% | UACC-257 melanoma 49.7% | M14 melanoma 18.1%

COc1ccc(C2=NN(C(=O)[C@H]3[C@@H](c4ccco4)c4sc(=O)[nH]c4S[C@@H]3C)C(c3ccc4ccccc4c3)C2)cc1 (some centres not stated)
inactive: NCI-H23 lung 33.8% | NCI-H226 lung 29.3% | NCI-H322M lung 49.1% | HOP-62 NSCLC 59.7% | NCI-H460 lung 23.8% | HOP-92 NSCLC 29.1% | A549/ATCC NSCLC 17.6% | 786-0 renal 44.6% | DU-145 prostate 62.7% | K-562 leukemia 16% | MALME-3M melanoma 50.6% | MDA-MB-231 breast 47.5% | RXF 393 renal 11.2% | SF-268 CNS 45.3% | SF-295 CNS 38.6% | SF-539 CNS 28.6% | UACC-257 melanoma 43.2%
active: COLO 205 colon 7.92%

COc1ccc(/C=C/C(=O)c2ccc(OC)c(S(N)(=O)=O)c2)c(C(F)(F)F)c1
inactive: A549/ATCC NSCLC 10.6% | DU-145 prostate 16.4% | MALME-3M melanoma 17.8% | RXF 393 renal 16.4% | SF-268 CNS 15.5% | SF-295 CNS 37.5% | UACC-257 melanoma 62.3%
active: NCI-H23 lung -78.3% | NCI-H226 lung -40.9% | NCI-H322M lung -2.93% | HOP-62 NSCLC -5.21% | NCI-H460 lung 4.78% | HOP-92 NSCLC 6.4% | 786-0 renal -82% | COLO 205 colon 4.9% | K-562 leukemia 7% | MDA-MB-231 breast 5.46% | SF-539 CNS -84.9% | M14 melanoma -48.5%

COc1ccc2[nH]c(=O)c(CSc3ccccc3Nc3nccc(-c4ccc(C(F)(F)F)cc4)n3)cc2c1
active: NCI-H522 lung 0.553% | 786-0 renal -4.97% | RXF 393 renal -41.2% | SF-295 CNS 5.31% | SF-539 CNS 0.901%
inactive: NCI-H23 lung 30.7% | NCI-H322M lung 67.4% | HOP-62 NSCLC 53.6% | NCI-H460 lung 17.4% | HOP-92 NSCLC 26.7% | A549/ATCC NSCLC 18.5% | COLO 205 colon 27.8% | DU-145 prostate 27.3% | K-562 leukemia 19.5% | MALME-3M melanoma 47.4% | MDA-MB-231 breast 31.6% | SF-268 CNS 19.5% | UACC-257 melanoma 50.3% | M14 melanoma 52.3%

CCOC(=O)c1ccc(NC(=S)NC(=O)c2ccc(NC(=O)C(C)C)cc2OC)cc1
inactive: NCI-H23 lung 15.9% | NCI-H322M lung 74.9% | HOP-62 NSCLC 53.9% | NCI-H460 lung 44.5% | HOP-92 NSCLC 33.6% | NCI-H522 lung 30.9% | A549/ATCC NSCLC 80.2% | 786-0 renal 85.2% | COLO 205 colon 37.5% | DU-145 prostate 78.2% | K-562 leukemia 10.7% | MDA-MB-231 breast 47.2% | RXF 393 renal 74.2% | SF-268 CNS 68.1% | SF-295 CNS 36.8% | SF-539 CNS 79.6% | UACC-257 melanoma 42% | M14 melanoma 34.1%
active: MALME-3M melanoma 3.16%

COc1c(B(O)O)cc(F)cc1-c1nc2ccc3[nH]ncc3c2c2c1COCC2
active: RXF 393 renal -5.84%
inactive: NCI-H23 lung 78.3% | NCI-H322M lung 78.4% | HOP-62 NSCLC 49.5% | NCI-H460 lung 64.9% | HOP-92 NSCLC 18.1% | NCI-H522 lung 14.5% | A549/ATCC NSCLC 92.5% | 786-0 renal 46.1% | COLO 205 colon 38.1% | DU-145 prostate 73.5% | K-562 leukemia 63.7% | MALME-3M melanoma 126% | MDA-MB-231 breast 33.4% | SF-268 CNS 44.9% | SF-295 CNS 77.2% | SF-539 CNS 21.7% | UACC-257 melanoma 97.5% | M14 melanoma 114%

O=C1CCC(N2C(=O)c3cccc(NCCOCCOCCOCCC(=O)NCCCC(=O)NC(c4ccc5c(c4)OCO5)c4cc(Cl)c5cccnc5c4O)c3C2=O)C(=O)C1 (configuration not stated)
active: NCI-H522 lung 6.82%
inactive: NCI-H23 lung 45.1% | NCI-H322M lung 39.5% | HOP-62 NSCLC 34.3% | NCI-H460 lung 26.6% | HOP-92 NSCLC 13.7% | A549/ATCC NSCLC 88.3% | 786-0 renal 70.8% | COLO 205 colon 24.5% | DU-145 prostate 60% | K-562 leukemia 22.8% | MALME-3M melanoma 29.3% | MDA-MB-231 breast 25.3% | RXF 393 renal 43.6% | SF-268 CNS 24.4% | SF-295 CNS 61.6% | SF-539 CNS 10.3% | UACC-257 melanoma 29.7% | M14 melanoma 54.8%

CN(C)CCCNC(=S)Nc1ccc(/C=C/c2ccc(Cl)cc2)cc1
active: NCI-H23 lung -89.2% | NCI-H322M lung -95% | HOP-62 NSCLC -50.8% | NCI-H460 lung -35.8% | HOP-92 NSCLC -53.3% | NCI-H522 lung -51.9% | A549/ATCC NSCLC -36% | 786-0 renal -37.4% | COLO 205 colon -58% | DU-145 prostate -61.8% | K-562 leukemia 4.54% | MALME-3M melanoma -95% | MDA-MB-231 breast -100% | RXF 393 renal -25.8% | SF-268 CNS 0.261% | SF-295 CNS -51.7% | SF-539 CNS -68.6% | UACC-257 melanoma -79.9% | M14 melanoma -63.5%
